Experimental findings from PubChem BioAssay (NCATS) are described below.

Inconclusive results are not listed. Values without a mark were called inactive. Calls of active or inactive are those of the source. The call rests on the fitted dose curve; in most records, active means well fitted inhibition curve with a large enough effect; inconclusive means small, poorly fitted or top-dose-only effect; inactive means no such curve, though single readings can be large or run the other way.
Potency means the concentration at half of the fitted maximal effect.

This assay can be described thus: BET inhibitor-based combinations targeting novel dependencies in MECOM-rearranged (r) AML: MV-4-11 cell line (AID 2202233). Further: nearly all actives have a fitted effect of over 45% in size.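 On viability, % of control: plate controls were DMSO for no effect and blank wells for full effect.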 To be noted: MV-4-11 AML viability, CellTiter-Glo luminescence, 48 h; series mostly up to 46 µM; viability, % of control: at the top concentration. The gist of the method:
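Cells were plated at 500 per well and exposed to each drug across an 11-point dose range for 48 hr at standard incubator conditions. Viability was read by CellTiter-Glo luminescence, and activity was expressed as AUC and per-cell-line Z-transformed AUC.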
(In general: In ATP-based viability assays light output follows the ATP content of the culture.)
As to `Cn1cncc1C(N)(c1ccc(Cl)cc1)c1ccc2c(c1)c(-c1cccc(Cl)c1)cc(=O)n2C` (centres undefined), the Potency was 5.25 µM (active).

`CC(C)(C)c1cc(C(=O)O)c(NC(=O)Nc2ccc3[nH]ncc3c2)s1`: the Potency was 18.6 µM (active).

With `O=C(c1cc(Cc2n[nH]c(=O)c3ccccc23)ccc1F)N1CCN(C(=O)C2CC2)CC1`, the Potency is 8.33 µM (active).

`Cc1cc(C(=O)N2CCN(c3cccc(Cl)c3)CC2)n(-c2ccccc2)n1`: the Potency is 3.72 µM (active).

For the molecule `COc1ccc(CCC(=O)Nc2nc3ccc(Cl)cc3s2)cc1OC`, the “viability, % of control” value is 97.4%.

With `CNC(=O)c1cccc(-c2ccc3c(N4CCOC[C@@H]4C)nc(N4CCOC[C@@H]4C)nc3n2)c1`, the Potency was 0.372 µM (active).

For `O=C(C(c1ccccc1)c1ccccc1)N1CCN(CC(O)COc2cccc3ncccc23)CC1` (centres undefined), the Potency was 18.6 µM (active).

In the case of `CC(C)(C)NC(=O)Nc1cccc(Nc2ncc(F)c(NC(C)(C)CO)n2)c1`, the Potency was 2.63 µM (active).

For `O=C(NCC(=O)N1CC[C@H](NC2CCC(O)(c3ccc(-c4ncccn4)cn3)CC2)C1)c1cccc(C(F)(F)F)c1` (some centres undefined), the Potency is 10.5 µM (active).

As for `NCC(=O)Nc1ccc(-n2nc(C(F)(F)F)cc2-c2ccc3c(ccc4ccccc43)c2)cc1`, the Potency is 4.68 µM (active).

Take `Cc1cc(-c2ncc(CC(=O)Nc3ccc(-c4cnccn4)cn3)cc2C)ccn1`: the Potency was 8.33 µM (active).

On to `COc1ccc(N(C)c2nc(C)nc3ccccc23)cc1`, for which the Potency is 0.0105 µM (active).

As to `NC(=O)c1cccc2cn(-c3ccc([C@@H]4CCCNC4)cc3)nc12`, the Potency was 4.17 µM (active).

As for `COc1ccc2c(OCc3nnc4ccc(-c5ccccc5)nn34)ccnc2c1`, the “viability, % of control” value was 102%.
